This is a sample that favours compounds with a hit; in the whole collection about 8% have one here.
HT1080NT lethal: qHTS for induction of synthetic lethality in tumor cells producing 2HG: qHTS for the HT-1080-NT fibrosarcoma cell line; HT-1080-NT fibrosarcoma viability, CellTiter-Glo ATP luminescence, 48 h; Potency, µM (highest dose often 46.1 µM), inactives show top-dose activity, negative = less viability, actives largely listed as cytotoxic; actives 1.6% (n = 360,000);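 note: NT is the 2HG producing partner of a matched IDH1 knockdown line; 0% = DMSO-treated cells and -100% = media-only wells without cells; nearly all actives have a fitted effect of over 55% in size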
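Viability by CellTiter-Glo luminescence after 48 h compound exposure at 37C of HT-1080-NT cells (750/well, RPMI, 5% FBS). % activity scaled between DMSO wells and medium-only wells, then curve-fitted and categorized by curve class.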
KB-V1 cytotox: qHTS assay for MDR1-selective chemotherapeutics: Primary screen using the drug-selected MDR subline cells KB-V1 | KB-V1 MDR cells viability, CellTiter-Glo, 72 h | Potency, µM (highest dose often 46.1 µM), actives largely listed as cytotoxic | actives 3.4% (n = 400,000) | AID 1347076, 2019; note: % is set by controls: 0 for no effect and ±100 for the full control effect; nearly all actives have a fitted effect of over 60% in size
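KB-V1 cells (P-gp-expressing MDR subline of KB-3-1) in phenol-red-free DMEM with 10% FBS were exposed to library compounds over a concentration series for 72 h at 37 degrees C. Viability read by CellTiter-Glo luminescence; concentration-effect curves fitted after normalization.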
HT1080 IDH1KD tx: qHTS for induction of synthetic lethality in tumor cells producing 2HG: qHTS for the HT-1080-IDH1KD cell line. AID 686971, 2013. HT-1080 IDH1 knockdown viability, ATP luminescence, 48 h. actives 2% (n = 360,000). Potency, µM (doses to about 46.1 µM), inactives show at the top dose activity, negative = toxicity, usual class: cytotoxic;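 note: 0% = DMSO wells and -100% = cell-free medium wells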
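Knockdown cells (IDH1KD HT-1080) received compounds 2 h after plating at 750 cells/well and were kept 48 h at 37 °C in 5% FBS RPMI. A CellTiter-Glo luminescence read gave % activity for curve fitting.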
SW480 rerep: A quantitative high throughput screen for small molecules that induce DNA re-replication in SW480 colon adenocarcinoma cells. SW480 DNA re-replication, Hoechst DNA content imaging, 48 h. actives 1.8% (n = 340,000). Potency, µM (doses to about 46.1 µM), for inactives: top-dose re-replication activation, usual class: activators; note: % of control where 0% means no effect; nearly all actives have a fitted effect of over 55% in size
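First, 250 cells per well were seeded. Next, compound or vehicle (23 nL) was pinned in, plates sat 48 hr at 37 C. Finally Hoechst was added for 40 min before fluorescence scanning.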
KB-3-1 tox: qHTS assay for MDR1-selective chemotherapeutics: Primary screen using the parental adenocarcinoma cell KB-3-1; KB-3-1 viability, CellTiter-Glo ATP luminescence, 72 h; Potency, µM (series often up to 46.1 µM), usual class: cytotoxic; actives 1.4% (n = 400,000); AID 1347075, 2019; note: % is set by controls: 0 for no effect and ±100 for the full control effect; nearly all actives have a fitted effect of over 60% in size
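KB-3-1 parental drug-naive adenocarcinoma cells in DMEM/10% FBS, incubated 72 h at 37 C with pin-transferred compounds across a concentration series. Viability by CellTiter-Glo luminescence; concentration-response curves fitted after normalization.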
MCF10A rereplic: A quantitative high throughput screen for small molecules that induce DNA re-replication in MCF 10a normal breast cells; MCF 10A DNA re-replication, Hoechst nuclear intensity, 48 h; Potency, µM (series often up to 46.1 µM), for inactives: at the top dose activity, positive = re-replication, usual class: activators; actives 2.9% (n = 350,000); AID 624296, 2012; note: % of control where 0% means no effect; nearly all actives have a fitted effect of over 50% in size
Numbers without * were called inactive; [ ] = remark or other dose. Calls come from the whole dose curve; as a rule, active = well fitted curve in the direction sought with a large enough effect; inconclusive = small, poorly fitted or top-dose-only effect, or another doubt; inactive = no such curve, though single readings can be large; an effect the other way counts as inactive or inconclusive. Potency is the fitted concentration of half-maximal effect.

What do the screens show for `Cc1sc2nc(CSc3nnc(Cc4cccs4)n3C3CCCCC3)[nH]c(=O)c2c1C`?
HT1080NT lethal: -2%; KB-V1 cytotox: inactive; HT1080 IDH1KD tx: -1%; SW480 rerep: -1%; KB-3-1 tox: inactive; MCF10A rereplic: -9%

What do the screens show for `CCOC(=O)COc1cccc2c(=O)n(CC(=O)NCc3ccccc3)ccc12`?
HT1080NT lethal: 0.52µM*; KB-V1 cytotox: 1.6µM*; HT1080 IDH1KD tx: 0.46µM*; SW480 rerep: inconclusive; KB-3-1 tox: 0.92µM*; MCF10A rereplic: 1.5µM*

Results for N#CCC1c2ccccc2CCN1C(=O)Nc1ccc(C(F)(F)F)cc1 (centres undefined) ?
HT1080NT lethal: inconclusive; KB-V1 cytotox: inactive; HT1080 IDH1KD tx: inconclusive; SW480 rerep: -14%; KB-3-1 tox: inactive; MCF10A rereplic: 4%

How did O=C(CSc1ncccn1)N1CCN(C(c2ccccc2)c2ccccc2)CC1 do in these assays?
HT1080NT lethal: inconclusive; KB-V1 cytotox: 18µM*; HT1080 IDH1KD tx: 13%; SW480 rerep: -16%; KB-3-1 tox: inactive; MCF10A rereplic: 6%

Results for O=C(Nc1nc2ccccc2[nH]1)C1CCN(C(=O)c2ccc(F)cc2)CC1 ?
HT1080NT lethal: 1%; KB-V1 cytotox: inactive; HT1080 IDH1KD tx: -5%; SW480 rerep: -61%; KB-3-1 tox: inactive; MCF10A rereplic: -10%

What do the screens show for `N#Cc1c(SCC(=O)Nc2nccs2)sc2c(O)cc(=O)[nH]c12`?
HT1080NT lethal: 20%; KB-V1 cytotox: inactive; HT1080 IDH1KD tx: 19%; SW480 rerep: -8%; KB-3-1 tox: inactive; MCF10A rereplic: 0%

What do the screens show for `CCOc1ccc(S(=O)(=O)N(CC(=O)N/N=C/c2ccc(-c3ccc([N+](=O)[O-])cc3)o2)c2ccccc2)cc1`?
HT1080NT lethal: 13µM*; KB-V1 cytotox: inconclusive; HT1080 IDH1KD tx: -24%[9.24 µM]; SW480 rerep: 21µM*; KB-3-1 tox: inconclusive; MCF10A rereplic: 0.82µM*

How did CC(C)C[C@H](NC(=O)c1nc[nH]c1C(=O)NC1CCN(C(=O)OC(C)(C)C)CC1)C(=O)OC(C)(C)C do in these assays?
HT1080NT lethal: inconclusive; KB-V1 cytotox: inactive; HT1080 IDH1KD tx: inconclusive; SW480 rerep: 1%; KB-3-1 tox: inconclusive; MCF10A rereplic: 13µM*

Results for Cc1cccc(N(CC(=O)NC2CCCCC2)C(=O)c2ccc(C)s2)c1 ?
HT1080NT lethal: 2%; KB-V1 cytotox: inactive; HT1080 IDH1KD tx: inconclusive; SW480 rerep: 7.3µM*; KB-3-1 tox: inactive; MCF10A rereplic: inconclusive

What do the screens show for `CCCCOC(=O)c1ccc(NC(=O)Cc2coc3c(C)c(C)ccc23)cc1`?
KB-V1 cytotox: inactive; KB-3-1 tox: inactive

Results for CCn1cc(C(=O)N2CCN(c3ccccc3)CC2)c(=O)c2cc(S(=O)(=O)N3CCCC3)ccc21 ?
KB-V1 cytotox: inactive; KB-3-1 tox: inactive

How did Cc1ccc2c(c1)C=CC(C#N)N2C(=O)c1ccccc1 (centres undefined) do in these assays?
HT1080NT lethal: 1.6µM*; KB-V1 cytotox: 9.2µM*; HT1080 IDH1KD tx: 1.5µM*; SW480 rerep: 2.1µM*; KB-3-1 tox: 4.6µM*; MCF10A rereplic: inconclusive

Results for CCOc1ccccc1CNC(=O)CN1C(=O)CCc2cc(S(=O)(=O)N3CCCCC3)ccc21 ?
KB-V1 cytotox: inactive; KB-3-1 tox: inactive

What do the screens show for `C=C(C(=O)c1ccccc1)C(NC(C)(C)C)c1ccccc1` (centres undefined)?
HT1080NT lethal: 6.5µM*; KB-V1 cytotox: inconclusive; HT1080 IDH1KD tx: 5.8µM*; SW480 rerep: 2.9µM*; KB-3-1 tox: 3.7µM*; MCF10A rereplic: 1.8µM*

What do the screens show for `Cc1ccc2[nH]c(C(F)(F)F)cc(=O)c2c1`?
HT1080NT lethal: -25%; KB-V1 cytotox: inconclusive; HT1080 IDH1KD tx: inconclusive; SW480 rerep: inconclusive; KB-3-1 tox: inactive; MCF10A rereplic: -13%

Assay outcomes from PubChem BioAssay.
